Assay outcomes from PubChem BioAssay.
In the library only some 2% were active in any assay of this set; here they are far more common.
HGIII-sPLA2 inh: Inhibits HGIII-sPLA2 liposome hydrolysis, primary screen. QFRET BODIPY PC-A2 liposome hydrolysis, fluorescence. inhibition, % at 12.2 µM. Q9NZ20. 370,000 compounds, 0.56% hits;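 active = inhibition above mean plus 3 SD of compounds lying within the high and low control bounds, cut at about 19% in these data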
APOBEC3G inh: APOBEC3G (human) deaminase inhibition; Q9HC16; recombinant A3G, ssDNA deamination FAM/TAMRA fluorescence; inhibition, % at 20 µM; 330,000 compounds, 0.28% hits; AID 493012;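 active = inhibition of at least 40% at 20 µM, with no more than 30% in the related APOBEC3A deaminase screen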
Target sequence (Q9HC16 whole entry, looked up): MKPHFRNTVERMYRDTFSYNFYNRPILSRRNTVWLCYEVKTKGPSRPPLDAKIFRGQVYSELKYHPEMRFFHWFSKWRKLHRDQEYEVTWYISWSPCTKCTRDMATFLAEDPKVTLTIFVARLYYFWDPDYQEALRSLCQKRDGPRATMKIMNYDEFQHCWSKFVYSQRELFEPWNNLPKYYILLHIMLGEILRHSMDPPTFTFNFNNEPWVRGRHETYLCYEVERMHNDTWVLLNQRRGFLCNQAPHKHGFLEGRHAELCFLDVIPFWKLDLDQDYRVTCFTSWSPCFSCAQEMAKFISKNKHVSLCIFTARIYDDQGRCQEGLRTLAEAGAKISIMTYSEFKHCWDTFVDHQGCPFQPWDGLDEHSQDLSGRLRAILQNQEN
A3A deaminase: inhibitors of human APOBEC3A DNA deaminase; P31941; recombinant A3A, FAM/TAMRA ssDNA deamination fluorescence; inhibition, % at 20 µM; 330,000 compounds, 0.41% hits;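 active = at least 40% inhibition at 20 µM here, with at most 30% in a related deaminase screen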
Target sequence (P31941 whole entry, looked up): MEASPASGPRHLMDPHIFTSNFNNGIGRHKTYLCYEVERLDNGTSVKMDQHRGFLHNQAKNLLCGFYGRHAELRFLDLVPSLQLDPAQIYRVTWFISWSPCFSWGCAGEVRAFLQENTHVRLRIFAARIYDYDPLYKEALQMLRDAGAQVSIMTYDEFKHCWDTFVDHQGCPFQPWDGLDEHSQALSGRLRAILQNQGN
NALP1 inh: inhibitors of NALP1 inflammasome in yeast | S. cerevisiae NALP1/ASC/caspase-1 growth, X-gal OD620, 72 h | inhibition, % at 10 µM | 280,000 compounds, 0.61% hits | AID 2071; in the data active = inhibition mostly above about 24%, no sharp cut-off; inactive = mostly below about 32%
CTSL1 counter: blocks F. hepatica cathepsin L1 in PFM18AAP counter-screen. recombinant F. hepatica cathepsin L1, Z-Leu-Arg-MCA fluorescence. AID 1906. 300,000 compounds, 0.49% hits. inhibition, % at 5.96 µM;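 active = inhibition above the mean of all tested compounds plus 3 SD, set per screening campaign, cut at about 17% in these data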
hGIII sPLA2 conf: human GIII-sPLA2 inhibition, confirmation. shares compounds with HGIII-sPLA2 inh. recombinant hGIII-sPLA2, BODIPY PC-A2 QFRET fluorescence. inhibition, % at 12.2 µM. 2,000 compounds, 34% hits;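 active = mean inhibition across triplicates above the hit cutoff set in the earlier primary screen, cut at about 19% in these data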
BODIPY interf: counter-screen for HGIII-sPLA2 inhibitors: 535nm fluorescence interference; inhibition, % at 12.2 µM; 2,000 compounds, 8.5% hits; BODIPY FL product fluorescence interference, QFRET; AID 743282; shares compounds with HGIII-sPLA2 inh;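 active = average inhibition above the solvent-only control mean plus 3 SD, cut at about 6% in these data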
535nm interf DR: interferes with 535nm fluorescence in dose response counter-screen. shares compounds with HGIII-sPLA2 inh. BODIPY FL product fluorescence interference, cell-free. IC50, µM. 240 tested, under 10 active. AID 743455;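 active = IC50 at or below 10 µM; inactive = IC50 above 10 µM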
Hits are given with their value; - = inactive; . = no result shown.

SMILES	HGIII-sPLA2 inh	APOBEC3G inh	A3A deaminase	NALP1 inh	CTSL1 counter	hGIII sPLA2 conf	BODIPY interf	others
NC(c1csc(NC(=O)c2cccc(OC(F)(F)F)c2)n1)c1ccccc1Cl (centres undefined)	37	.	.	.	.	25	-
Cc1cccnc1NC(=S)NCCc1ccccc1	-	-	-	-	-	.	.
Cc1ccc(C)c(N2CCN(S(=O)(=O)c3c(C)noc3/C=C/N(C)C)CC2)c1	23	-	-	-	-	29	-	535nm interf DR=-
CCOc1ccc(C2OCCC(C)O2)cc1OC (centres undefined)	20	.	.	.	.	-	-
CC(C)C[C@H](NC(=O)c1nc[nH]c1C(=O)N[C@@H](CCCCN)C(=O)OC(C)(C)C)C(=O)OC(C)(C)C	.	-	-	.	.	.	.
CCC[C@H]1[C@@H](NC(=O)C2CCCCC2)CC[C@@]23CCCN2C(=O)CCC[C@@H]13	-	.	.	.	.	.	.
CCCCCCCCN1C(=O)[C@@H](CC(=O)N2CCCC2)C[C@@]2(C(=O)OC)C1=C[C@H](COCc1ccccc1)O[C@@H]2C	-	.	.	.	.	.	.
CNC(=S)NNC(=O)c1oc2nc(-c3ccccc3)cc(C)c2c1N	25.1	-	-	.	-	-	-
CC(Sc1ccc(Cl)cc1)C(=O)NNC(=O)c1ccccc1O (centres undefined)	23	-	-	-	-	-	-
CCN(Cc1ccccc1)C(=O)C1C2C=CC3(CN(Cc4ccccc4)C(=O)C13)O2 (centres undefined)	-	.	.	.	.	.	.
O=C(OCc1ccccc1)N1CCC2CC1c1ccc(N3CCN(Cc4ccccc4)CC3)cc12 (centres undefined)	-	.	.	.	.	.	.
COc1ccc2nc(NC(=O)C3COc4ccccc4O3)sc2c1 (centres undefined)	-	-	-	-	-	.	.
CN(C)c1ccc(-c2n[nH]c(=S)n2-c2ccccc2)cc1	-	-	-	-	-	.	.
COc1ccc(CCNC(=O)Nc2nc(C(N)C3CCCCC3)cs2)cc1OC (centres undefined)	22	.	.	.	.	-	-
CCCCC(=O)NC(c1ccccc1Cl)c1ccc2cccnc2c1O (centres undefined)	28	-	-	-	-	25	-
CN(C)c1ccc(NC(=O)/C=C/c2c(Cl)cccc2Cl)cc1	31	-	-	-	-	-	8.4
CC(c1ccccc1)N1CC[C@H]2C=CC[C@@H](C(=O)Nc3ccc(F)c(F)c3)[C@H]2C1=O (some centres undefined)	-	.	.	.	.	.	.
CCn1c(SCC(=O)NN=Cc2c(C)nn(-c3ccccc3)c2C)nnc1-c1ccc(OC)c(OC)c1	-	.	.	.	.	.	.
CC1CN(C(=S)NC(=O)c2ccco2)CC(C)O1 (centres undefined)	22	-	-	-	-	-	-
Cc1nn(C(C)(C)C)c(OC(=O)C2CCCC2)c1S(=O)(=O)c1ccccc1	-	.	.	-	.	.	.
CCOc1ccc(/C=C2\NC(=S)NC2=O)cc1	24	-	-	-	-	23	-
Cc1ccc(Nc2nc(N)nc(CSC(=S)N3CCOCC3)n2)cc1	-	-	-	-	-	.	.
O=C1/C(=C/c2cccnc2)CC/C1=C\c1cccnc1	-	-	-	-	-	.	.
COC(=O)c1cc(CSC(=N)N)ccc1OCCC(C)C	21	-	-	-	-	29	-
Cc1ccc2cc(CCNC(=O)c3cccc([N+](=O)[O-])c3)c(=O)[nH]c2c1C	21.6	-	-	-	-	-	-
SMILES	HGIII-sPLA2 inh	APOBEC3G inh	A3A deaminase	NALP1 inh	CTSL1 counter	hGIII sPLA2 conf	BODIPY interf	others
COCCNCCCOc1ccc(C(C)(C)c2ccccc2)cc1	22	-	-	-	-	-	-
O=C(NNC(=O)C1CCN(S(=O)(=O)c2c(Cl)cccc2Cl)CC1)c1ccccc1O	25	-	-	.	-	-	-
Cn1c(SCC(=O)NNC(=S)Nc2ccccc2)nnc1-c1ccccc1	-	-	-	.	-	.	.
Cc1cccc(-n2[nH]c3c4c(ccc3c2=O)C(=O)c2ccccc2C4=O)c1	-	-	-	-	-	.	.
NC(c1csc(Nc2nncc3ccccc23)n1)C1CCCCC1 (centres undefined)	20	.	.	.	.	-	-
COc1ccc(CN2C[C@]3(C=C(C)Cn4c(=O)n(-c5ccccc5)c(=O)n43)N(C(=O)OCc3ccccc3)C2=NC(=O)c2ccccc2)c(OC)c1	-	.	.	.	.	.	.
O=C1OC(c2ccccc2)/C(=C(/O)c2ccc(Cl)cc2)C1=O (centres undefined)	22	-	-	-	-	-	-
Fc1ccc(Cn2ccc3ccc(-c4ccc5ccn(Cc6ccc(F)cc6)c5c4)cc32)cc1	-	.	.	.	.	.	.
COc1ccc2[nH]c(=O)c(CN(C(C)=O)C3CCCCC3)cc2c1	-	-	-	-	-	.	.
CNC(C)C(=O)NC(C(=O)N1CCCC1C(=O)Nc1cccc2ncccc12)C(C)C (centres undefined)	-	.	.	.	.	.	.
Cc1[nH]c2ccccc2c1/C=N/NC(N)=S	20.9	-	-	-	92.3	-	-
CCN(CCCCCN(C)C)Cc1cc2ccccc2o1	20.8	-	-	-	-	-	-
COC(=O)C(Cc1ccccc1)NC(=O)C(CC(C)C)NC(=O)OC(C)(C)C (centres undefined)	-	-	-	-	-	.	.
Cc1ccc(S(=O)(=O)NNC(=O)Cc2cccn2C)cc1	-	-	-	-	-	.	.
CCOC(=O)CNc1ncc([N+](=O)[O-])cc1C#N	21.6	-	-	-	-	-	-
O=C(N/N=C/c1c(O)ccc2ccccc12)c1cccc(C(F)(F)F)c1	43	-	-	-	-	-	-
CC(=O)Nc1ccc(S(=O)(=O)N2CCN(S(=O)(=O)c3ccc(NC(C)=O)cc3)CC2)cc1	-	-	-	-	.	.	.
COC(=O)c1cc(-c2ccc(-c3ccccc3)c(F)c2)c(=O)n2c1CCC2	-	.	.	.	.	.	.
Oc1ccccc1/C=N/NC(=S)NC1CC2C=CC1C2 (centres undefined)	27	-	-	-	-	21	6.2
O=C(Nc1ccccc1)c1nc[nH]c1C(=O)NCc1ccccc1	-	-	-	.	.	.	.
CCCn1c(=S)[nH]c2cc(Cl)ccc21	20.9	-	-	.	-	-	-
Fc1cccc(CNC2CCC23CCC(c2ccccc2)CC3)c1 (centres undefined)	-	.	.	.	.	.	.
O=C(N/N=C/c1ccccc1O)NC12CC3CC(CC(C3)C1)C2	-	-	-	-	-	.	.
COc1cc(O)c2c(=O)c3c(O)ccc(O)c3oc2c1	22	-	-	.	.	-	-
COC(=O)N1C[C@H](OCc2ccc3c(c2)OCO3)[C@H]2C[C@@H]1c1ccccc1O2	-	.	.	.	.	.	.
Cc1cccc(N=C2NC(=O)/C(=C/c3cccn3C)S2)c1	-	-	-	-	-	.	.
COc1ccc(C(C)C)cc1-c1cccc2nncn12	20.7	.	.	.	.	-	-
CC(C)=C1C2CCC1C1C(=O)N(c3nccs3)C(=O)C21 (centres undefined)	20.7	-	-	-	-	-	-
